Among all 75,000 compounds or so, about 5,700 (7.6%) were called active. Where a call stands in place of a potency, no number is given. About 7% were inconclusive and are not listed. The sample holds actives, similar compounds and a random draw of the others, so the mix is not that of the screen. Values without a mark were called inactive. The call rests on the fitted dose curve; in most records, active means well fitted inhibition curve with a large enough effect; inconclusive means small, poorly fitted or top-dose-only effect; inactive means no such curve, though single readings can be large or run the other way.
Target: 3-hydroxyacyl-CoA dehydrogenase type-2 (Homo sapiens) (UniProt Q99714)
Test: qHTS Assay for Inhibitors of HSD17B4, hydroxysteroid (17-beta) dehydrogenase 4;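 further: the protocol describes HADH2 (HSD17B10) and not the HSD17B4 of the title; nearly all actives have a fitted effect of over 70% in size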
Conditions: recombinant HSD17B10, NADH fluorescence kinetic; series mostly up to 57.1 µM
Summary of the method: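 Activity followed as NADH fluorescence increase (ex 360, em 450 nm) every 30 seconds for 4 min, using final 90 uM beta-hydroxybutyryl CoA and 1 mM NAD+. Recombinant His-tagged enzyme, 20 nM, pH 9.0 Tris buffer, 15 min compound preincubation.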
Potency means the concentration at half of the fitted maximal effect.

Row | Structure (SMILES) | Potency | activity change, negative = inhibition
1 | CC1=C2C(=O)OC(c3ccoc3)C2(C)CCC1 (stereo not given) | inactive | –
2 | COCCn1c(=O)[nH]c2cc(C(=O)NCc3cccnc3)ccc2c1=O | 31.6 µM (active) | –
3 | COc1ccc(-c2oc3cc(OC)ccc3c2C(=O)c2ccc(C#N)cc2)cc1 | inactive | –
4 | Cn1cccc1C(=O)Nc1nccs1 | inactive | –
5 | Cn1c(=O)c2c(nc(CN3CCOCC3)n2Cc2ccccc2)n(C)c1=O | inactive | –
6 | COC(=O)Cc1nc2ccccc2[nH]1 | inactive | –
7 | COc1ccc(OC)c(C(=O)c2coc3ccc(O)c(CN4CCOCC4)c23)c1 | inactive | –
8 | CCNC(=O)N1CCNC(=O)C1CC(=O)Nc1ccc(C(=O)OCC)cc1 (stereo not given) | inactive | –
9 | N#Cc1nc(COc2ccc(-c3ccccc3)cc2)oc1NCc1cccnc1 | inactive | –
10 | COc1ccc2[nH]cc(CCNc3cc(-c4ccccc4CN(C)C)ncn3)c2c1 | inactive | –
11 | O=C(NCc1ccccc1)[C@H]1C[C@@H]1[C@H](NP(=O)(c1ccccc1)c1ccccc1)c1ccccc1 | inactive | –
12 | O=C(NCCN1C(=O)C2C3C=CC(C3)C2C1=O)Nc1ccccn1 (stereo not given) | inactive | –
13 | CCCN(C/C=C\I)[C@@H]1CCc2cccc(O)c2C1 | inactive | –
14 | c1ccc2c(Nc3ccncc3)nc(-c3ccoc3)nc2c1 | 20 µM (active) | –
15 | Cc1cccc(CNc2cc(-c3ccccc3Cl)ncn2)c1 | inactive | –
16 | COc1ccc(-n2c(=O)c(C)nc3cnc(N4CCOCC4)nc32)cc1 | inactive | –
17 | O=C(COc1ccc2c3c(c(=O)oc2c1)CCC3)NC1CCCCC1 | 31.6 µM (active) | –
18 | COc1ccc(C(=O)N(Cc2ccc(N(C)C)cc2)C2CCS(=O)(=O)C2)cc1 (stereo not given) | inactive | –
19 | O=C(Nc1ccccc1F)C1C2C=CC3(O2)C1C(=O)N(c1cccnc1)C3C(=O)NC1CCCCC1 (stereo not given) | inactive | –
20 | CO/N=C\[C@@H](C)[C@H](OCc1ccccc1)C(C)C | – | -1.19% [at 11.4 µM]

Reference: PubChem BioAssay AID893 (National Center for Advancing Translational Sciences (NCATS), 2007)
